# Assay results as given in PubChem BioAssay (Tox21).
# Where “and” joins values, the source holds several entries; their conditions need not be identical. Equal entries are not always repeated. Records with an inconclusive call do not appear. Values without a mark were called inactive. Calls of active or inactive are those of the source. The call rests on the fitted dose curve; in most records, active means well fitted cell-killing curve with a large enough effect in the repeat runs; inconclusive means weak or mixed curves, or effect the other way; inactive means flat fitted curve, though single readings scatter.
# Assay: qHTS RealTime-Glo MT Cell Viability Assay in HEK293 cells - 32 hour (AID 1224868); further: nearly all actives have a fitted effect of over 50% in size; on activity change, negative = cytotoxic: top concentration of the series differs between compounds
# Conditions: RealTime-Glo luminescence; series mostly up to 76.8 µM; activity change, negative = cytotoxic: at the top concentration
# Text: National Center for Advancing Translational Sciences [NCATS]
# NIH Chemical Genomics Center [NCGC]
# U.S. Environmental Protection Agency [EPA]
# National Institutes of Environmental Health Sciences [NIEHS]
# National Toxicology Program [NTP]
# U.S. Food and Drug Administration [FDA]
# Measure of cell viability is critical in the cell-base assay. Analysis of cell viability is necessary for the characterization of cell responses to cytotoxic drugs and environmental stress. A RealTime-Glo MT Cell Viability Assay to monitor cell viability in real time of continues cell culture during 40 hours of compound treatment was used to screen Tox21 10K library compounds in Hek293 cells. The RealTime-Glo MT Cell Viability Assay is a nonlytic, homogeneous, bioluminescent method to measure cell viability in real time using a simple, plate-based method. The assay involves adding NanoLuc luciferase and a cell-permeant prosubstrate to cells in culture. Viable cells reduce the proprietary prosubstrate to generate a substrate for NanoLuc luciferase. This substrate diffuses from cells into the surrounding culture medium, where it is rapidly used by the NanoLuc Enzyme to produce a luminescent signal. The signal correlates with the number of viable cells, making the assay well suited for cytotoxicity studies.
# Tox21 Assay Protocol Summary:
# The mixture of Hek293 cell suspension and reagents were dispensed at 600cells/6 ul/well in 1536-well tissue culture treated black solid bottom plates using a Multidrop dispenser. After the assay plates were incubated at a 37 C/5% CO2 incubator for 5 hours, 23 nL of compounds dissolved in DMSO, positive and negative controls was transferred to the assay plate by a pintool work station. The plates were incubated at 37 C for 40 hours. The luminescence intensity were measured at 0h, 8h, 16h, 24h, 32h and 40h time points using ViewLux plate reader during compound treatment.
# On the % scale 0 is the no-effect control and ±100 the full control effect; potency means the concentration at half of the fitted maximal effect.
SMILES,"activity change, negative = cytotoxic",Potency
COC(=O)NN,-6.22%,
CN1CC(=O)NC1=N,13.1% [at 35.3 µM],
CCCCC(CC)COC(=O)c1ccccc1O (stereo not given),1.13% [at 35.3 µM],
N[C@H](C(=O)O)c1ccc(O)cc1,3.67% [at 15.8 µM],
O=C1CCCC(=O)C1,2.14%,
CCCCOCCOCCOCc1cc2c(cc1CCC)OCO2,-20.6% [at 35.3 µM],
O=c1cc(CO)occ1O,4.21% [at 35.3 µM],
CN(C)CCCN1c2ccccc2CCc2ccc(Cl)cc21,,34.7 µM (active) and 21.3 µM (active)
ClC(Cl)(Br)Br,-3.69%,
COc1ccccc1OCC(O)CN1CCN(CC(=O)Nc2c(C)cccc2C)CC1 (stereo not given),-14.1% [at 35.3 µM],
CC(C)(CC(=O)O)C(=O)O,0.434%,
CC1(C)CO[C@@H](CC(=O)O)CN1,5.23% [at 35.3 µM],
NC(CSCC(=O)O)C(=O)O (stereo not given),8.79% [at 35.3 µM],
O=C1CC2CC1C1CCCC21 (stereo not given),-5.45%,
CCCCCCCCCCCCCC=O,5.71% [at 6.97 µM],
NS(=O)(=O)c1ccccc1Cl,-2.7%,
CC(C)(C)NCCNC(C)(C)C,-2.15%,
O=C(c1ccccc1)C1CCCCC1,-10.2%,
CC(C)c1cc2c(cc1S(=O)(=O)O)[C@@]1(C)CCC[C@@](C)(C(=O)O)[C@@H]1CC2,1.46% [at 35.3 µM],
CCN(CC)CCOCCOC(=O)C1(c2ccccc2)CCCC1,-8.87% [at 35.3 µM],

SMILES,"activity change, negative = cytotoxic",Potency
N=C(N)c1ccccc1,1.36%,
C[C@](N)(Cc1ccc(O)cc1)C(=O)O,1.02% [at 6.97 µM],
N=c1nc(N2CCCCC2)cc(N)n1O,-0.441% [at 35.3 µM],
C=CCOCC(CC)(CO)COCC=C,1.07%,
NCCc1cnc[nH]1,1.71% [at 35.3 µM],
CO/N=C(/C(=O)N[C@@H]1C(=O)N2C(C(=O)OCOC(=O)C(C)(C)C)=C(C)CS[C@H]12)c1csc(N)n1,7.47% [at 35.3 µM],
CCC(=O)OC(C)c1ccccc1 (stereo not given),-5.69%,
O=C1NC(=O)[C@@]2(CCOc3ccc(F)cc32)N1,3.83% [at 35.3 µM],
CCCCOCCOCCOCCCC,3.22%,
COc1ccc2c(c1)c(CC(=O)OCC(=O)O)c(C)n2C(=O)c1ccc(Cl)cc1,7.16% [at 35.3 µM],
COc1c(N2C[C@@H]3CCCN[C@@H]3C2)c(F)cc2c(=O)c(C(=O)O)cn(C3CC3)c12,-1.47% [at 35.3 µM],
Nc1ccc(S(=O)(=O)Nc2ccnn2-c2ccccc2)cc1,5.86% [at 15.8 µM],
CCC(C)C1CCCCC1=O (stereo not given),6.39%,
O=c1n(CCO)c(=O)n(CCO)c(=O)n1CCO,,inactive
CCCCCCCCCCCC,13.6%,
c1ccc(CC2=NCCN2)cc1,-7.92% [at 35.3 µM],
C[C@H](NC(CCc1ccccc1)C(=O)O)C(=O)N1CCC[C@H]1C(=O)O (stereo not given in full),-65.8% [at 35.3 µM],
CCCN1CCCC[C@H]1C(=O)Nc1c(C)cccc1C,-0.012% [at 35.3 µM],
CO[Si](CCCOCC1CO1)(OC)OC (stereo not given),,inactive
CC(C)CCCC(C)N (stereo not given),7.33% [at 35.3 µM],
